RORgamma inh = blocks mouse ROR gamma transcriptional activity; Drosophila S2 Gal4-RORgamma UAS-luciferase reporter, 20 h; Potency, µM (doses to about 53.6 µM), without a hit: at the top dose activity change, negative = inhibition, most hits filed as inhibitors; 5.4% of 310,000 active; AID 2551; P51450; note: nearly all actives have a fitted effect of over 60% in size
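Read-out: Photinus luciferase luminescence; inhibitors lower reporter signal. Insect Schneider cells with Gal4-ROR gamma fusion under metallothionein promoter, UAS reporter; 700 uM final copper sulfate induction, 20 hr, ambient temperature.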
ALDH1A1 block = blocks purified human ALDH1A1 activity | Potency, µM (highest dose often 75.3 µM), inactives show at the top dose activity, negative = inhibition, most hits filed as inhibitors | Purified ALDH1A1, NADH fluorescence, propionaldehyde substrate | 7.3% of 220,000 active | AID 1030 | P00352; active = well fitted inhibition curve with a large enough effect, not every such curve was filed as active; inconclusive = small, poorly fitted or top-dose-only effect, or another doubt; inactive = no such curve, though single readings can be large or run the other way;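 note: plate controls were no enzyme wells and a reference inhibitor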
Target sequence (P00352 whole entry, looked up): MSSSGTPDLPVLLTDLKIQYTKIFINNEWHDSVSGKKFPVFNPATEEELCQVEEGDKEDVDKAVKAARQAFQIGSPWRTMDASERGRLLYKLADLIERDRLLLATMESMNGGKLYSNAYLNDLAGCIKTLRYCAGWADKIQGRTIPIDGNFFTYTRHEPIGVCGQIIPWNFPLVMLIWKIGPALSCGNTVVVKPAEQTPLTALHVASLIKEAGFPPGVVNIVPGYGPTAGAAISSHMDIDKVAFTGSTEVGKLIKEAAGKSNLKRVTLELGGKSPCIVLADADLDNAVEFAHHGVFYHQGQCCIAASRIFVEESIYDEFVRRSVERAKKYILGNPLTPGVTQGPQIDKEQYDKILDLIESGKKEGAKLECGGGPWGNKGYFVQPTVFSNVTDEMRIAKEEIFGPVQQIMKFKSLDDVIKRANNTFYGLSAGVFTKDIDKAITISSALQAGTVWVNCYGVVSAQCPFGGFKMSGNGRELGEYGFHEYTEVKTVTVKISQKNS
PLK1 PBD block = inhibitors of human PLK1 polo-box domain binding; Plk1 PBD binding of FITC phosphopeptide, fluorescence polarization; Potency, µM, for inactives: max response, negative = inhibition, actives largely listed as inhibitors; 2.8% of 360,000 active; note: series mostly up to about 57 µM; nearly all actives have a fitted effect of over 65% in size
Sfp PPTase inh = blocks B. subtilis Sfp PPTase activity; Q9F4F7; Biochemical Sfp PPTase activity, qHTS; Potency, µM, inactives show largest response in the series, negative = inhibition, most hits filed as inhibitors; 3.5% of 310,000 active; AID 1490;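 note: the enzyme is Sfp with the accession as filed and its product quenches rhodamine fluorescence; 0% = enzyme reaction without inhibitor and -100% = no enzyme wells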
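Buffer: 50 mM Hepes-Na pH 7.6, 10 mM MgCl2, 0.01% Nonidet P-40, 0.01% BSA. Enzyme 15 nM, pre-exposed to compound 15 min; substrates then added and fluorescence change tracked over 30 min.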
VP16 counter = inhibits Gal4-VP16 luciferase reporter, ROR gamma counter-screen; 3.5% of 310,000 active; Potency, µM (highest dose often 53.6 µM), for inactives: at the highest dose activity, negative = inhibition, most hits filed as inhibitors; Drosophila S2 Gal4-VP16 UAS-luciferase, luminescence, 20 h; AID 2546;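 note: Gal4-VP16 expression switched on by copper sulfate through the metallothionein promoter; nearly all actives have a fitted effect of over 50% in size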
Active calls of the source: *; ? = inconclusive; . = no result shown; ! = repeats disagree; [ ] = another dose, or the depositor's remark. In the library only some 12% were active in any assay of this set; here they are far more common. Unless noted, calls come from the whole dose curve; as a rule, active = well fitted curve in the direction sought with a large enough effect; inconclusive = small, poorly fitted or top-dose-only effect, or another doubt; inactive = no such curve, though single readings can be large; an effect the other way counts as inactive or inconclusive. Unless noted, % is set by controls: 0 for no effect and ±100 for the full control effect; potency is the fitted concentration of half-maximal effect.

SMILES	RORgamma inh	ALDH1A1 block	PLK1 PBD block	Sfp PPTase inh	VP16 counter
COc1ccc(O[C@H]2C=C[C@@H](c3ccccc3)O[C@H]2COC(=O)CC/C(C)=N\OC[C@@H](O)COCc2ccco2)cc1	39%[10 µM]	-15%[13.5 µM]	.	9%	-7%[10 µM]
N#CC1=C(N)NC(SCc2ccc(Br)cc2)=C(C#N)C12CCCCC2	62%	?	-27%	10%	?
O=C1NC[C@@H](CCCCN2CCN(CCc3ccc(O)cc3)C(=O)C2=O)N(CCc2ccc(O)cc2)C1=O	.	.	1%	.	.
Fc1ccc(CNC(=S)Nc2ccccc2F)cc1	?	.	-24%	-4%	?
Cc1ccc(OCCn2c(=S)[nH]c3ccccc32)c(C(C)C)c1	3.5µM*	.	-6%	1%	4µM*
O=C(Nc1ccccc1)c1cn2ccccc2n1	?	-2%	-3%	10%	2.8µM*
Cc1sc2nc(SCC(=O)c3cccs3)n(Cc3ccco3)c(=O)c2c1C	1%	?	-10%	?	9%
COC(=O)C1CC1C(NC(=O)[C@H]1CCCCN1)c1ccccc1 (some centres undefined)	1%	-10%	.	13%	-11%
O=C(Nc1ccc2c(c1)C(=O)c1ccccc1-2)c1ccccc1	.	.	2%	.	.
C=CCNC(=S)NNC(=O)COc1ccc(Br)cc1	5µM*	1%	-13%	17%	3.5µM*
CC(=O)N1CCc2cc(S(=O)(=O)CCC(=O)NCCc3ccccc3)ccc21	-3%	.	3%	8%	-8%
O=S(=O)(NCC(c1ccccc1)N1CCNCC1)c1ccc(Cl)cc1 (centres undefined)	-2%	8.9µM*	-3%	-1%	-11%
S=C(Nc1cccc(Cl)c1)Nc1ccccc1Oc1ccccc1	10µM*	?	-7%	9%	?
O=C(CC1SC(=Nc2ccccc2)N(CCc2ccccn2)C1=O)Nc1ccc(F)cc1 (centres undefined)	35%	-14%	-4%	5%	4%
CC(C)OCCCN1CN(S(=O)(=O)c2cccc(Cl)c2)c2nc3ccccc3nc21	36%	?	0%	-7%	16%
CN(C)C(=O)[C@H]1C[C@@H]1[C@H](NC(=O)OCc1ccccc1)c1ccccc1	-1%	-12%	.	16%	10%
O=[N+]([O-])c1cccc(CON=Cc2ccccc2O)c1	.	.	5%	.	.
CCOC(=O)c1c(C)oc(NC(=O)CCl)c1C(=O)OCC	?	3.5µM*	-8%	4%	?
C/C=C1\COC(C(=O)NCc2ccccn2)(C(F)(F)F)C=C1C=C(C)C (centres undefined)	?	.	.	-5%	-19%
Cc1ccc(S(=O)(=O)N2CCC(=O)N([C@H](COC(=O)Nc3ccccc3)Cc3ccccc3)CC2)cc1	.	.	-3%	.	.
Cc1ccc(/C=C2\NC(=S)NC2=O)cc1[N+](=O)[O-]	7%	-10%	-8%	2%	-3%
COc1ccc(NC(=S)N(CCCN2CCOCC2)Cc2ccccn2)cc1	25%	2%	-2%	-11%	-2%[10 µM]
CCOC(=O)CSc1nc(N)nc(C)c1Cl	9%	8%	30µM*	-2%	-1%
Cn1cccc1C(=O)N1CCC2(CCCN(c3ccccc3)C2)CC1	9%	?	.	-7%	-7%
Cc1ccc(Cl)cc1N1CCN(C(=O)Cc2csc(Nc3nc(=S)[nH]c4ccccc34)n2)CC1	0.63µM*	9%	-4%	10%	3.5µM*
SMILES	RORgamma inh	ALDH1A1 block	PLK1 PBD block	Sfp PPTase inh	VP16 counter
COCCNC(=S)Nc1cc(OC)c(OC)cc1C#N	?	?	-11%	79µM*	1%[10 µM]
CCOC(=O)C1CCN(c2c(C(=O)c3ccccc3)cnc3ccc(Cl)cc23)CC1	-2%	4.5µM*	-9%	7%	-12%
CCCCN(Cc1ccccc1)C(=O)C1CCC(=O)N(CCc2ccccn2)C1 (centres undefined)	-14%	.	0%	17%	-6%
Cc1ccc(NC(=O)CSc2nnc(C3COc4ccccc4O3)o2)c(Cl)c1 (centres undefined)	8%	2.8µM*	-6%	10%	-5%
O=C(NNC(=O)c1ccc2ccccc2c1)c1cccc(Br)c1	.	.	-7%	.	.
CC(=O)C1=C(C)Nc2ncnn2C1c1cccc(Br)c1 (centres undefined)	-16%	.	-6%	10%	7%
COc1ccccc1NC(=O)c1ccc(NC(=O)COC(=O)C(C)C)cc1	-15%	0.89µM*	-6%	21%	-1%
COc1cc(/C=N/Nc2nc3c(c(=O)n(C)c(=O)n3C)n2Cc2ccccc2)ccc1OC(=O)c1ccco1	-23%	?	-9%	7%	18µM*
Cc1nn2cc(-c3ncc(C(F)(F)F)cc3Cl)cnc2c1Br	-29%	?	24µM*	12%	-2%
COc1ccc(OCC(=O)NC(=S)N2CCCc3ccccc32)cc1	?	8.9µM*	?	56µM*	-5%
CC(=O)c1cc(F)c(N2CCN(C(=O)C(C)(C)C)CC2)cc1C	-1%	16µM*	-6%	-10%	-2%
COc1cccc(C(=O)NC(=S)Nc2ccc3oc(=O)ccc3c2)c1	?	1.4µM*	-7%	-27%	?
O=C(O/N=C1/CCSc2ccccc21)c1ccccc1	16%	19µM*	-2%	79µM*	-5%
CC1(C)Cc2c(sc(NC(=S)NC(=O)c3ccccc3)c2C(=O)O)CO1	-1%	22µM*	-14%	-10%	1%
Cc1onc(-c2c(F)cccc2Cl)c1C(=O)Nc1nccs1	13µM*	-12%	-8%	11%	?
CC1(C)[C@H]2CC=C(CN3CCC(N4CCC(C(=O)N5CCCC5)CC4)CC3)[C@@H]1C2	19%	4%	-21%	17%	-10%
NNC(=O)C1CC1c1ccccc1 (centres undefined)	?	4µM*	4%	13%	?
COc1ccc(C(O)c2cnc(C)n2Cc2ccccc2)cc1 (centres undefined)	.	.	4%	.	.
Clc1cccc(Cl)c1CSc1nnc([C@@H]2CCCN2)o1	4%	.	-2%	15%	-10%
Cn1ccc2c(-c3ccc(C(=O)O)cc3)cc3c(c21)C1CCC3C1 (centres undefined)	.	.	-23%	.	.
CC1CCC2=C1C[C@H](C(C)(C)O)CC[C@@H]2C (some centres undefined)	21%	-5%	.	1%	3%
COC(=O)CN1C(=O)N/C(=C/c2ccc(C)o2)C1=O	?	18µM*	-13%	22µM*	?
Cc1cccc(N/N=C/c2ccccc2O)c1	-18%	25µM*	-9%	4%	7%
COc1ccc(CNC(=S)Nc2ccc3nc(N4CCN(C)CC4)cc(C)c3c2)cc1	-29%	?	-2%	-4%	-1%
CN1CCN(C(=S)NC(=O)c2ccc(-c3ccccc3)cc2)CC1	0.089µM*	-5%	10%	-25%	0.56µM*
Cc1nn(-c2ccccc2)c2sc(C(=O)N3CCCCC3)cc12	8%	1.8µM*	-15%	10%	-14%
Cc1ccc(F)cc1C(=O)N1CCCCC1c1cc(C(=O)Nc2cccc(C#N)c2)no1 (centres undefined)	.	.	-14%	.	.
